Consider eight compounds from PubChem BioAssay (NCATS).

Test [1] deals with Lysosomal acid glucosylceramidase (Homo sapiens) (UniProt P04062). Kind of test: Glucocerebrosidase-p2 (AID 348; in the data active means potency below about 10 µM; further: potency means the concentration at half of the fitted maximal effect). As to conditions: purified GBA, blue fluorogenic substrate, 40 min. In a few lines: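 Compounds titrated from 0.6 nM upwards against 0.2 nM enzyme in pH 5.9 citric acid/KH2PO4, taurocholate, tween-20; blue fluorogenic substrate 80 uM, 40 min room temperature, stopped and read Ex 365/Em 440 for AC50.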
Lysosomal acid glucosylceramidase (Homo sapiens), sequence (P04062 whole entry, looked up): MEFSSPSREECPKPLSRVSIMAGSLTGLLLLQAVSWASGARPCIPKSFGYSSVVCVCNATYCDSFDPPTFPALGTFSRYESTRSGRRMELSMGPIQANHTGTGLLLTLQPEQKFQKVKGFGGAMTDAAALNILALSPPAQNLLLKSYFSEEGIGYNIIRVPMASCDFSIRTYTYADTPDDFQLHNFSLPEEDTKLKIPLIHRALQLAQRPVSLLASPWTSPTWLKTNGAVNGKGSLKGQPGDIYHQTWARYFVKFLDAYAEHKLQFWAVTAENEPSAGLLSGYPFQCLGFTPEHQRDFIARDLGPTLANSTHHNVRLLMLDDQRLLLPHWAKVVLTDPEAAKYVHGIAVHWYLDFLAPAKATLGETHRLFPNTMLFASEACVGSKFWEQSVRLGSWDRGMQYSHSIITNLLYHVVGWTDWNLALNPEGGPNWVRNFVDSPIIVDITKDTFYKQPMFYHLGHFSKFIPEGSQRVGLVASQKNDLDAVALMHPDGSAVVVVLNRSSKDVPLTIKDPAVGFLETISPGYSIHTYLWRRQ

Test [2] can be described thus: AP1 Signaling Pathway (AID 357).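 Further: ME-180 reporter cells stimulated with EGF at its EC50 level; on the % scale 0 is the no-effect control and ±100 the full control effect.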 As to conditions: ME-180 AP-1-bla reporter, EGF-induced, beta-lactamase ratio, 5 h; at 7.69 µM (top of the series) unless noted. The procedure, abridged:
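Read-out was the 460nm/530nm emission ratio (excitation 405nm) after CCF4 loading for 2.5 hours at room temperature. Cells carried an AP-1-driven beta-lactamase reporter, were stimulated with EC50 EGF plus compound for 5 hours, and AC50 values came from titrations.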

Test [3] in a line: Stat Signaling Pathway (AID 446).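 Further: ME-180 cervical cancer cells given 40 pM IL-6 alongside compound; SIE-controlled beta-lactamase reporter measured as 460/530 nm FRET emission ratio; on the % scale 0 is the no-effect control and ±100 the full control effect.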 The conditions noted are these: ME-180 (cervical carcinoma) SIE beta-lactamase reporter, IL-6 stimulated, 5 h; at 7.69 µM (top of the series) unless noted. In a few lines:
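ME-180 SIE-bla cells; overnight plating; cpd + IL-6 40 pM, 5 h, 37 C; LiveBLAzer 2.5 h RT; 460/530 nm emission ratio. Normalized to 300 pM IL-6 and 125 nM JAK inhibitor controls.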

Test [4] addresses Glucocorticoid receptor (Homo sapiens) (UniProt P04150). Kind of test: GR-EFC Redistribution (AID 451; calls by dose curve; further: potency means the concentration at half of the fitted maximal effect). As to conditions: CHO-K1 GR-EFC translocation, beta-gal luminescence, 2 h. The procedure, abridged: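 CHO-K1 cells expressing nuclear EA and GR-ED fragments of b-gal; compounds titrated up to 46 uM final, 2 h at 37 C. GR nuclear translocation read as complemented b-gal luminescence after 1 h RT detection.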

The target of test [5] is Mitogen-activated protein kinase 10 (Mus musculus) (UniProt Q61831). Briefly: JNK3 AlphaScreen Assay (AID 530).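 Further: kinase came from lysate of stimulated human HepG2 cells; signal reports phosphorylation of biotinylated GST-cJun 1-79 at Ser73 with 10 µM ATP; on the % scale 0 is the no-effect control and ±100 the full control effect.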 As to conditions: JNK3 lysate, c-Jun phosphorylation; series mostly up to 57.1 µM. The procedure, abridged: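 Pre-activated (IL-1β/TNFα) JNK3 in HepG2 lysates phosphorylates biotin-GST-cJun(1-79), 10 uM ATP; anti-phospho-cJun(Ser73) AlphaScreen read at room temperature, pH 7.6 Tris buffer. Compounds pre-incubated 15 min as titrations.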

Test [6] deals with 3',5'-cyclic-AMP phosphodiesterase 4B (Homo sapiens) (UniProt Q07343). Kind of test: qHTS Assay for Inhibitors of PDE-IV (AID 607; active means well fitted activation curve with a large enough effect in the main read-out, with a control signal flat, not every such curve was filed as active; further: % of control where 0% means no effect). As to conditions: HEK293 ACTOne CNG channel cells, membrane potential fluorescence; series mostly up to 22.9 µM. In a few lines:
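ACTOne HEK293 cells carry a modified cAMP-gated CNG channel and express endogenous PDE4; plated 1000 cells/well, compounds up to 22.9 uM final. Membrane-potential dye fluorescence (ex 535/em 590) was read; parental cells received 10 uM forskolin + 100 uM RO 20-1724.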

Test [7] can be described thus: qHTS Assay for Lipid Storage Modulators (AID 1519; calls by dose curve). As to conditions: Drosophila S3 cells, BODIPY lipid droplet/cell ratio, laser cytometry, cells loaded with oleic acid; for activity change, negative = inhibition: at 57.5 µM (top of the series). The procedure, abridged:
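Cells seeded at 5,000 per well were treated with compounds over a concentration series and loaded with oleic acid (400 uM, as added). Lipid droplet fluorescence (488 nm excitation, 500-530 nm channel) was read by laser-scanning cytometry and normalized to 20 uM Triacsin C.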

Test [8] is described as follows: Primary qHTS for small molecule stabilizers of the endoplasmic reticulum resident proteome: Secreted ER Calcium Modulated Protein (SERCaMP) assay (AID 1508630; active means well fitted curve in the direction sought with a large enough effect; an effect the other way counts as inactive or inconclusive; further: on the % scale 0 is the no-effect control and ±100 the full control effect). The conditions noted are these: SH-SY5Y GLuc-SERCaMP (Gaussia luciferase released on ER calcium loss) secretion, thapsigargin, luminescence; series mostly up to 38.4 µM. In a few lines:
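GLuc-SERCaMP-expressing SH-SY5Y cells, pretreated 16 h with compound, are challenged with thapsigargin to empty ER calcium stores; after 4 h, coelenterazine is added directly to the medium and luminescence is imaged.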

Test [9] has as its target Cytochrome P450 2C9 (Homo sapiens) (UniProt P11712). Kind of test: qHTS Assay for Inhibitors and Substrates of Cytochrome P450 2C9 (AID 883; active means well fitted curve in the direction sought with a large enough effect; an effect the other way counts as inactive or inconclusive; further: on the % scale 0 is the no-effect control and ±100 the full control effect; nearly all actives have a fitted effect of over 60% in size). The conditions noted are these: recombinant CYP2C9, luciferin-H luminescence, 60 min; series mostly up to 57.1 µM. The procedure, abridged:
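10nM CYP2C9 + 100uM Luciferin-H (=KM), 25mM KPO4; cpd 10 min 37C; NADPH regen, 60 min 37C; stop/detect with P450 Glo-Buffer 20 min; luminescence. Norm. to 57uM sulphaphenazole as full inhibition.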

Test [10] deals with Cytochrome P450 3A4 (Homo sapiens) (UniProt P08684). Briefly: qHTS Assay for Activators of Cytochrome P450 3A4 (AID 885; active means well fitted curve in the direction sought with a large enough effect; an effect the other way counts as inactive or inconclusive; further: nearly all actives have a fitted effect of over 65% in size). As to conditions: recombinant CYP3A4, Luciferin-PPXE luminescence, 60 min; series mostly up to 57.1 µM. The procedure, abridged:
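20nM CYP3A4 + 25uM Luciferin-PPXE (=KM), 200mM KPO4; cpd 10 min RT; NADPH regen, 60 min RT; stop w/ detection buffer, 20 min; luminescence. Normalized to 57 uM ketoconazole.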

The mark [11] stands for this setting: measured here: cell count channel max response.
[12] abbreviates: measured here: lipid channel max response.

Results filed as inconclusive are left out. Activity calls are given as the source filed them. Unless noted, the call rests on the fitted dose curve; in most records, active means well fitted curve in either direction with a large enough effect (not every such curve was filed as active); inconclusive means small, poorly fitted or top-dose-only effect, or another doubt; inactive means flat fitted curve, though single readings scatter.

Glucocorticoid receptor (Homo sapiens), sequence (P04150 whole entry, looked up, the tested form may be a part): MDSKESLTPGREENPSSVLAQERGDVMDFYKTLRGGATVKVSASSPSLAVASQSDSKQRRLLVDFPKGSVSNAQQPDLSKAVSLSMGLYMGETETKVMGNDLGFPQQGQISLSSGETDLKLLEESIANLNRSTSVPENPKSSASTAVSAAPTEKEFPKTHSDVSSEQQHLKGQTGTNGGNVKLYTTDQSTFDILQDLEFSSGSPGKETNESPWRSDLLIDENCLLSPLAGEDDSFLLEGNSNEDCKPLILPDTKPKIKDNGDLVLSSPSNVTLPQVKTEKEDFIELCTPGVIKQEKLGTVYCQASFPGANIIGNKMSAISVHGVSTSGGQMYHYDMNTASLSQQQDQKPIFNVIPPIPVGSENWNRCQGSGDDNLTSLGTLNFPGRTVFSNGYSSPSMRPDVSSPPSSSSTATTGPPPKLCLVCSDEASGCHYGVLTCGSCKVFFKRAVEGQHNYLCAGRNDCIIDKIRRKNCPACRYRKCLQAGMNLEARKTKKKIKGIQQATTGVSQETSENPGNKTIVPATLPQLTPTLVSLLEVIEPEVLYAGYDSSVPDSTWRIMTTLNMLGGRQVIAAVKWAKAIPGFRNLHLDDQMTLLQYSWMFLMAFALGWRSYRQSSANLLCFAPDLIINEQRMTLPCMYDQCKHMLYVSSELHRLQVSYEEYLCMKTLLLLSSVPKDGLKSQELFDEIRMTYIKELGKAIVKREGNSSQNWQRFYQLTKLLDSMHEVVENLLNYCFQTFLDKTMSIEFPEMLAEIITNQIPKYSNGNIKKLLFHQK
3',5'-cyclic-AMP phosphodiesterase 4B (Homo sapiens), sequence (Q07343 whole entry, looked up): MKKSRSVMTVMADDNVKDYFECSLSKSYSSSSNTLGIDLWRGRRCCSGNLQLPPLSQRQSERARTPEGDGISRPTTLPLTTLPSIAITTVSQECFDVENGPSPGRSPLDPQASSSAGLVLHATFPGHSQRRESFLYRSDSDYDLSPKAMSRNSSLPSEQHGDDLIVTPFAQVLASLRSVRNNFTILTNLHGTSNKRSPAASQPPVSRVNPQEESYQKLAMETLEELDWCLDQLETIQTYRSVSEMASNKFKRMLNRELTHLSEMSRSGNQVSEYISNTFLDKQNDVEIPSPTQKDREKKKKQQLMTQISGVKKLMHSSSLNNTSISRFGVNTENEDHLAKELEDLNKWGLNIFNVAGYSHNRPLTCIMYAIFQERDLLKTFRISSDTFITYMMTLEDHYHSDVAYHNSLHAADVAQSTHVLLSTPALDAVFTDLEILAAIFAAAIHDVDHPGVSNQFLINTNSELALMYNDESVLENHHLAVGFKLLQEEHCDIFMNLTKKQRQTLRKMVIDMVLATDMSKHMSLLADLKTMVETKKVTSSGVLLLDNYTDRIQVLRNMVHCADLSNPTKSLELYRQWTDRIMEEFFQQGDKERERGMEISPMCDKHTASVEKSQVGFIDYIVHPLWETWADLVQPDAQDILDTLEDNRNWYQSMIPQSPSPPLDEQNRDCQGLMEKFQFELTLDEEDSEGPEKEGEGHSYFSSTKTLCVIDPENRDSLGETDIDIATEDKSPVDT
Cytochrome P450 3A4 (Homo sapiens), sequence (P08684 whole entry, looked up): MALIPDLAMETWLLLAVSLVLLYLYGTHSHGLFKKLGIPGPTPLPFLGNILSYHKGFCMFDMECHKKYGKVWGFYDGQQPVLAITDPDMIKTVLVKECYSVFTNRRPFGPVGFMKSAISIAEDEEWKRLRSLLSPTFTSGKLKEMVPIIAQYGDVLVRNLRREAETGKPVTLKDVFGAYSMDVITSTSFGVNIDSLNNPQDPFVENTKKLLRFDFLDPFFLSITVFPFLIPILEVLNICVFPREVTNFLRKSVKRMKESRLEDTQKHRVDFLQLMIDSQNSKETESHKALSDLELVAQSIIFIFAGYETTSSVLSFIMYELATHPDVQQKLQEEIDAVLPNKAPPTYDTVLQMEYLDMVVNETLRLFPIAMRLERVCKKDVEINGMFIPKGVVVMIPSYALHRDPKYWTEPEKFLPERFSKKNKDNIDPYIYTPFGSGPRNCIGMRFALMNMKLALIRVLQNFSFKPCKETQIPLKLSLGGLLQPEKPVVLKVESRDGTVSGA
Cytochrome P450 2C9 (Homo sapiens), sequence (P11712 whole entry, looked up): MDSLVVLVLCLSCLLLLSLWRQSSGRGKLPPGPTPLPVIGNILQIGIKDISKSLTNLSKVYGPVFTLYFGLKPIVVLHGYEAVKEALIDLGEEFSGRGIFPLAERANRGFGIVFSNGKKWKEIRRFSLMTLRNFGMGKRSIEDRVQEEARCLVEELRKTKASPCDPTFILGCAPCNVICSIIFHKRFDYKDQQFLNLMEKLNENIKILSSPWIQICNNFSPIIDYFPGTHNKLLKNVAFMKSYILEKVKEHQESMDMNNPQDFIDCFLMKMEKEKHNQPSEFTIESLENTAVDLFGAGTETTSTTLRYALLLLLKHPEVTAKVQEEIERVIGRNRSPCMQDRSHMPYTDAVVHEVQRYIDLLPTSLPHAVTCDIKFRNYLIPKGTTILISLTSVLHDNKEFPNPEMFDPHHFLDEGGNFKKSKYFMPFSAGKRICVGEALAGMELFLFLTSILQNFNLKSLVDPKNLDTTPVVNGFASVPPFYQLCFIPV

For `CS(=O)(=O)N1CCC2(CCCN(Cc3ccccc3)C2)CC1`, the results for the Potency in test [1] and in test [4] were > 11.4 µM (inactive) and > 46 µM (inactive), respectively. The activity change, negative = inhibition in [2] was -13.8% (inactive); in test [7], 0.839% (inactive). In test [3], the activity, negative = inhibition is -2.17% (inactive). Besides, the Potency result in test [5] and in test [6] was “inactive” in each case. The max response in test [7] (setting [11]) is 10.5%; in test [7] (setting [12]), 13.7%. Moreover, the outcome in test [8] was inactive.
For `COCC(=O)N1CCC2(CCCN(Cc3ccc(C#N)cc3)C2)CC1`, the Potency is > 11.4 µM (inactive) in test [1] and > 46 µM (inactive) in test [4]. The activity change, negative = inhibition in [2] is 12.6% (inactive); in [7] it was 4.66% (inactive). In test [3], the activity, negative = inhibition was 1.68% (inactive). Besides, the Potency result in [5] and in test [6] was “inactive” each time. For the same compound, the max response in [7] (setting [11]) is -1.66%; in test [7] (setting [12]), 3.44%. In addition, the result in test [8] was inactive.
As to `COc1ccc(C(=O)N2CCC3(CCN(Cc4ccccc4)CC3)CC2)cc1`, the Potency is > 11.4 µM (inactive) in test [1] and > 46 µM (inactive) in test [4]. The activity change, negative = inhibition in test [2] was -0.685% (inactive); in test [7] it was 0.635% (inactive). For the same compound, the activity, negative = inhibition in test [3] was 0.0273% (inactive). The Potency entry in test [5] and in test [6] was “inactive” each time. For the same compound, the max response in test [7] (setting [11]) was -0.0682%; in test [7] (setting [12]), 7.94%. In test [8], the result was inactive.
Take `O=S(=O)(c1ccccc1)N1CCC2(CC1)CN(c1ccncc1)C2`: the Potency in [1] was > 11.4 µM (inactive); in test [4], > 46 µM (inactive). Also, the activity change, negative = inhibition in test [2] is 0.671% (inactive); in test [7] it was 2% (inactive). For the same compound, the activity, negative = inhibition in test [3] was 0.614% (inactive). Also, the Potency entry in test [5], in test [6], in [9] and in test [10] was “inactive” each time. Besides, the max response in test [7] (setting [11]) is 0.397%; in test [7] (setting [12]) it was -0.685%. The outcome in test [8] was inactive.
Take `O=C(c1csnn1)N1CCC2(CCCN(c3ccncc3)C2)CC1`: the Potency in test [1] is > 11.4 µM (inactive); in test [4], > 46 µM (inactive). For the same compound, the figures for the activity change, negative = inhibition in [2] and in test [7] were -17.6% (inactive) and -0.384% (inactive), respectively. In addition, in [3], the activity, negative = inhibition is -10.5% (inactive). The Potency result in test [5] and in test [6] was “inactive” in each case. Besides, the max response is 0.465% in test [7] (setting [11]) and -0.685% in test [7] (setting [12]). The outcome in test [8] was inactive.
With `N#Cc1ccc(CN2CC3(CCN(C(=O)c4ccco4)CC3)C2)cc1`, the Potency was > 11.4 µM (inactive) in test [1] and > 46 µM (inactive) in test [4]. In addition, the activity change, negative = inhibition in test [2] is -7.09% (inactive); in [7], 4.77% (inactive). Further, in test [3], the activity, negative = inhibition was 4.26% (inactive). Moreover, the Potency entry in test [5] and in [6] was “inactive” each time. The figures for the max response in [7] (setting [11]) and in test [7] (setting [12]) were 18.6% and 23.7%, respectively. Moreover, the result in test [8] was inactive.
For the compound `O=C(c1cccc(F)c1)N1CCC2(CCCN(c3ccncc3)C2)CC1`, the values for the Potency in test [1] and in test [4] were > 11.4 µM (inactive) and > 46 µM (inactive), respectively. For the same compound, the activity change, negative = inhibition was 8.58% (inactive) in test [2] and 3.69% (inactive) in test [7]. Besides, the activity, negative = inhibition in test [3] was -8.19% (inactive). For the same compound, the Potency result in [5] and in test [6] was “inactive” in each case. Further, the results for the max response in [7] (setting [11]) and in [7] (setting [12]) were 9.25% and 16.5%, respectively. Further, the outcome in test [8] was inactive.
For the compound `CC(C)NC(=O)N1CC2(CCN(C(=O)c3cccn3C)CC2)C1`, the results for the Potency in test [1] and in test [4] were > 11.4 µM (inactive) and > 46 µM (inactive), respectively. Besides, the results for the activity change, negative = inhibition in test [2] and in test [7] were -10.8% (inactive) and 2.27% (inactive), respectively. The activity, negative = inhibition in [3] is 4.27% (inactive). The Potency result in test [5] and in test [6] was “inactive” throughout. Also, the max response was found to be 10.2% in test [7] (setting [11]) and 15.6% in [7] (setting [12]). The result in test [8] was inactive.
